Assay results as given in the supplement of paper PMC4840960.
± gives the standard deviation of the averaged measurements.

Columns and labels:
[1] = system: E18 rat cortical neuron-glia co-culture; experiment: fiber score / MBP score (myelination specific beyond OL differentiation) (ratio); higher = more myelination-specific MBP alignment; details: treatment time: 8 days (DIV5-DIV13)
Method in brief: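 Reported values are fiber score (continuous MBP fiber length per Olig2+ nucleus) divided by MBP score (thresholded MBP area × intensity per Olig2+ nucleus). They come from primary E18 rat cortical co-cultures treated with library compounds at 1 or 5 µM in myelination medium from DIV5 to DIV13, then fixed in 4 % paraformaldehyde, immunostained for MBP and Olig2 with DAPI, and analysed over four 10X fields per well in duplicate wells.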

[2] = system: E18 rat cortical neuron-glia co-culture; experiment: myelination (MBP fiber length per Olig2+ nucleus), % of 1 µM DAPT response (DMSO = 0) (% of DAPT); higher = more myelination, active = 50 or more; details: treatment time: 8 days (DIV5-DIV13)
Method in brief: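 Rat cortical co-cultures from E18 tissue were dissociated with papain and plated at 20,000 cells/well on 96-well plates coated with poly-d-lysine/laminin. From DIV5 to DIV13, library compounds were added at 1 or 5 µM in myelination medium. After fixation in 4 % paraformaldehyde, cultures were immunostained for MBP and Olig2 and counterstained with DAPI, and four 10X fields were analysed in each of duplicate wells. The myelination value is the length of continuous straight MBP fibers per Olig2+ nucleus, normalised so that 0.1 % DMSO is 0 and a 1 µM positive control is 100.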

SMILES | fiber score / MBP score ([1]; 1 µM) | fiber score / MBP score ([1]; 5 µM) | myelination ([2]; 1 µM) | myelination ([2]; 5 µM)
C#C[C@]1(O)CC[C@H]2[C@@H]3CCC4=CC(=O)CC[C@@H]4[C@H]3CC[C@@]21CC [Levonorgestrel] | 0.998 | 1.12 | -13.4 (inactive) | 0.485 (inactive)
C#C[C@]1(O)CC[C@H]2[C@@H]3CCC4=CC(=O)CC[C@@H]4[C@H]3CC[C@@]21C [Norethindrone] | 0.894 | 0.877 | -8.89 (inactive) | -10.7 (inactive)
COc1ccc2cc([C@H](C)C(=O)O)ccc2c1 [Naproxen] | 0.831 | 0.859 | -5.15 (inactive) | -4.96 (inactive)
COc1cc(/C=C/c2ccc(O)cc2)cc(OC)c1 [Pterostilbene] | 0.637 | 0.668 | -13.8 (inactive) | -12.2 (inactive)
CCc1cccc2c3c([nH]c12)C(CC)(CC(=O)O)OCC3 (configuration not stated) [Etodolac] | 0.706 | 1.38 | -10.5 (inactive) | 16.1 (inactive)
CN(C)CCC(c1ccc(Cl)cc1)c1ccccn1 (configuration not stated) [Chlorpheniramine] | 0.721 ± 0.13 | 0.471 ± 0.094 | -9.68 (inactive) | -17.7 (inactive)
CCN(CC)CC#CCOC(=O)C(O)(c1ccccc1)C1CCCCC1 (configuration not stated) [Oxybutynin] | 0.964 | 0.547 | 9.59 (inactive) | -5.69 (inactive)
C#C[C@]1(O)CC[C@H]2[C@@H]3CCC4=Cc5oncc5C[C@]4(C)[C@H]3CC[C@@]21C [Danazol] | 0.577 | 0.557 | -20.4 (inactive) | -24.3 (inactive)
CN(C)CCCN1c2ccccc2CCc2ccccc21 [Imipramine] | 0.817 | 0.517 | -3.36 (inactive) | -6.74 (inactive)
Nc1ccn([C@@H]2CS[C@H](CO)O2)c(=O)n1 [Lamivudine] | 0.832 ± 0.033 | 0.619 ± 0.073 | -7.54 (inactive) | -12.3 (inactive)
CCN(CC)CCOC(=O)C1(C2CCCCC2)CCCCC1 [Dicyclomine] | 0.616 | 0.288 | -14.3 (inactive) | -24.6 (inactive)
CN1CCN(C2=Nc3cc(F)ccc3Cc3ccccc32)CC1 [Fluperlapine] | 1.15 | 0.587 | 6.96 (inactive) | -12.9 (inactive)
OC(CCN1CCCC1)(c1ccccc1)C1CCCCC1 (configuration not stated) [Procyclidine] | 1.03 | 1.05 | -4.99 (inactive) | 11.6 (inactive)
NCCc1ccc(O)c(O)c1 [Dopamine] | 1.28 | 1.06 | 5.4 (inactive) | 0.308 (inactive)
COc1ccc(CC(C)NCC(O)c2ccc(O)c(NC=O)c2)cc1 (configuration not stated) [Formoterol] | 0.702 | 0.726 | -12.6 (inactive) | -14.5 (inactive)
CC1(C)C[C@@H]1C(=O)N/C(=C\CCCCSC[C@H](N)C(=O)O)C(=O)O [Cilastatin] | 0.833 | 0.756 | -11.5 (inactive) | -15.2 (inactive)
COc1ccc(Cl)cc1C(=O)NCCc1ccc(S(=O)(=O)NC(=O)NC2CCCCC2)cc1 [Glyburide] | 1.07 | 0.835 | 1.49 (inactive) | -10.7 (inactive)
O=C(O[C@H]1[C@H](Oc2ccccc2COC(=O)C2(O)C=CCCC2=O)O[C@H](CO)[C@@H](O)[C@@H]1O)c1ccccc1 (some centres not stated) [Tremulacin] | 0.746 | 2.76 | -11.2 (inactive) | 30.4 (inactive)
CCCc1nc(C(C)(C)O)c(C(=O)O)n1Cc1ccc(-c2ccccc2-c2nnn[nH]2)cc1 [Olmesartan] | 0.778 | 0.698 | -32.2 (inactive) | -45 (inactive)
CN(C)CCC=C1c2ccccc2CCc2ccccc21 [Amitriptyline] | 0.785 | 1.22 | -0.648 (inactive) | 30.2 (inactive)
COc1c(N2CCNC(C)C2)c(F)cc2c(=O)c(C(=O)O)cn(C3CC3)c12 (configuration not stated) [Gatifloxacin] | 0.508 | 0.609 | -17 (inactive) | -14.2 (inactive)
CNC(=C[N+](=O)[O-])NCCSCc1ccc(CN(C)C)o1 [Ranitidine] | 0.594 | 1.03 | -19.6 (inactive) | -7.22 (inactive)
CO[C@H]1/C=C/O[C@@]2(C)Oc3c(C)c(O)c4c(O)c(c5c(nc6cc(C)ccn65)c4c3C2=O)NC(=O)/C(C)=C\C=C\[C@H](C)[C@H](O)[C@@H](C)[C@@H](O)[C@@H](C)[C@H](OC(C)=O)[C@@H]1C [Rifaximin] | 0.779 | 0.73 | -4.06 (inactive) | -12 (inactive)
Oc1ccc(/C=C/c2cc(O)cc(O)c2)cc1 [Resveratrol] | 0.549 | 0.685 | -12 (inactive) | -13.3 (inactive)

SMILES | fiber score / MBP score ([1]; 1 µM) | fiber score / MBP score ([1]; 5 µM) | myelination ([2]; 1 µM) | myelination ([2]; 5 µM)
COC(=O)C1=C(C)NC(C)=C(C(=O)OC2CCCN(Cc3ccccc3)C2)C1c1cccc([N+](=O)[O-])c1 (configuration not stated) [Benidipine] | 0.524 | 0.892 | -35.3 (inactive) | -63 (inactive)
O=C1C(CC[S+]([O-])c2ccccc2)C(=O)N(c2ccccc2)N1c1ccccc1 (configuration not stated) [Sulfinpyrazone] | 1.18 | 0.857 | -0.801 (inactive) | -7.44 (inactive)
COc1ccccc1N1CCN(CC(O)COc2cccc3ccccc23)CC1 (configuration not stated) [Naftopidil] | 0.655 | 0.695 | -33.5 (inactive) | 15 (inactive)
CC(=O)NC[C@H]1CN(c2ccc(N3CCOCC3)c(F)c2)C(=O)O1 [linezolid] | 0.899 | 0.929 | -7.33 (inactive) | 0.414 (inactive)
CC1(C)S[C@@H]2[C@H](NC(=O)[C@H](N)c3ccccc3)C(=O)N2[C@H]1C(=O)O [Ampicillin] | 0.301 | 0.192 | -16.3 (inactive) | -18.9 (inactive)
O=c1cnn([C@@H]2O[C@H](CO)[C@@H](O)[C@H]2O)c(=O)[nH]1 [Azauridine] | 0.944 | 0.453 | -6.45 (inactive) | -26.1 (inactive)
COC(=O)C1=C(C)NC(C)=C(C(=O)OC(C)C)C1c1cccc2nonc12 (configuration not stated) [Isradipine] | 0.618 | 0.922 | -16.2 (inactive) | 34.9 (inactive)
CNC(=N)NCCC[C@H](N)C(=O)O | 0.684 | 0.854 | -37.1 (inactive) | -9.76 (inactive)
CC1Cc2ccccc2N1NC(=O)c1ccc(Cl)c(S(N)(=O)=O)c1 (configuration not stated) [Indapamide] | 0.911 | 1.31 | -4.93 (inactive) | 6.67 (inactive)
Cc1onc(-c2ccccc2)c1C(=O)N[C@@H]1C(=O)N2[C@@H]1SC(C)(C)[C@@H]2C(=O)O [Oxacillin] | 0.974 | 0.897 | -4.75 (inactive) | -10.5 (inactive)
O=C(O)Cc1ccccc1Nc1c(Cl)cccc1Cl [Diclofenac] | 0.824 | 0.883 | -25.4 (inactive) | -15.6 (inactive)
CCCC(=O)O[C@]1(C(=O)COC(=O)CC)CC[C@H]2[C@@H]3CCC4=CC(=O)CC[C@]4(C)[C@H]3[C@@H](O)C[C@@]21C [Hydrocortisone buteprate] | 1.04 | 1.22 | 5.43 (inactive) | 12.1 (inactive)
COc1ccccc1OCC(O)CN1CCN(CC(=O)Nc2c(C)cccc2C)CC1 (configuration not stated) [Ranolazine] | 0.877 | 0.697 | -13.7 (inactive) | -22.5 (inactive)
CC(C)(C)C(O)/C=C/c1ccc2c(c1)OCO2 (configuration not stated) [Stiripentol] | 0.738 | 0.84 | -11.3 (inactive) | -6.09 (inactive)
C=C1/C(=C\C=C2/CCC[C@]3(C)[C@@H]([C@H](C)/C=C/[C@@H](O)C4CC4)CC[C@@H]23)C[C@@H](O)C[C@@H]1O [Calcipotriene] | 0.711 | 0.6 | -43.8 (inactive) | -82.7 (inactive)
Nc1nc(Cl)nc2c1ncn2[C@@H]1O[C@H](CO)[C@@H](O)[C@H]1O [2-Chloroadenosine] | 0.752 | 0.764 | -12.4 (inactive) | -10.5 (inactive)
C[C@H]1C[C@H]2[C@@H]3CCC4=CC(=O)C=C[C@]4(C)[C@@]3(F)[C@@H](O)C[C@]2(C)[C@@]1(O)C(=O)CCl [Clobetasol] | 0.961 | 0.686 | 7.06 (inactive) | -9.01 (inactive)
CN(CCO)CC(O)Cn1cnc2c1c(=O)n(C)c(=O)n2C (configuration not stated) [Jupal] | 0.827 | 0.635 | -7.05 (inactive) | -10.5 (inactive)
COC1=CC(=O)C[C@@H](C)[C@]12Oc1c(Cl)c(OC)cc(OC)c1C2=O [Griseofulvin] | 0.759 | 0.92 | -17.8 (inactive) | 21.8 (inactive)
CC(=O)OCC(=O)NCCCOc1cccc(CN2CCCCC2)c1 [Roxatidine acetate] | 0.727 | 0.706 | -10.7 (inactive) | -14.2 (inactive)
Cc1nnc(SCC2=C(C(=O)O)N3C(=O)[C@@H](NC(=O)Cn4cnnn4)[C@H]3SC2)s1 [Cefazolin] | 0.798 | 1.19 | -6.67 (inactive) | 6.84 (inactive)
C#C[C@]1(OC(C)=O)CC[C@H]2[C@@H]3CCC4=CC(=O)CC[C@@H]4[C@H]3CC[C@@]21C [Norethisterone acetate] | 0.907 | 0.989 | -8.44 (inactive) | -6.86 (inactive)
CCOC(=O)CCC(=O)O[C@H]1[C@H](O[C@@H]2[C@@H](C)[C@H](O[C@H]3C[C@@](C)(OC)[C@@H](O)[C@H](C)O3)[C@@H](C)C(=O)O[C@H](CC)[C@@](C)(O)[C@H](O)[C@@H](C)C(=O)[C@H](C)C[C@@]2(C)O)O[C@H](C)C[C@@H]1N(C)C [Erythromycin Ethylsuccinate] | 0.639 | 0.642 | -18 (inactive) | -16.3 (inactive)
C#C[C@]1(O)CC[C@H]2[C@@H]3CCc4cc(O)ccc4[C@H]3CC[C@@]21C [Ethinyl Estradiol] | 0.608 | 0.958 | -18.3 (inactive) | 159
